From the supplement of paper PMC6555819

Experiments:
Test in all cases: PBM binding z-score (relative to random genomic background probes); higher = stronger binding; sequences stand for … in GC…GCGATTGACAGCGTAGAATGAAGG
[1] = tested on: FXR:RXRa (NR concentration 270 nM, RXRa partner concentration 90 nM)
Method in brief: (§1)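 On custom Agilent 4×180K arrays, double-stranded probes with 34-nt variable regions carried direct-repeat seeds, single-nucleotide variants, half-site ablations or random human genomic background. Ligand-free nuclear receptor dimers were applied for 1 h, and binding was read with antibodies against each partner (one per run). Binding z-scores come from regression-normalized fluorescence, with the random background probes as reference.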

[2] = tested on: LXRa:RXRa (NR concentration 270 nM, RXRa partner concentration 90 nM)
Method in brief: as §1

[3] = tested on: LXRa homodimer (NR concentration 270 nM)
Method in brief: as §1

[4] = tested on: LXRb:RXRa (NR concentration 270 nM, RXRa partner concentration 90 nM)
Method in brief: as §1

[5] = tested on: LXRb homodimer (NR concentration 270 nM)
Method in brief: as §1

[6] = tested on: PPARa:RXRa (NR concentration 270 nM, RXRa partner concentration 90 nM)
Method in brief: as §1

[7] = tested on: PPARg:RXRa (NR concentration 180 nM, RXRa partner concentration 90 nM)
Method in brief: as §1

[8] = tested on: PPARg:RXRa 270nM:90nM, anti-RXR (NR concentration 270 nM, RXRa partner concentration 90 nM)
Method in brief: as §1

[9] = tested on: PPARg:RXRa 30nM:10nM, anti-RXR (NR concentration 30 nM, RXRa partner concentration 10 nM)
Method in brief: as §1

[10] = tested on: PPARg:RXRa 90nM:30nM, anti-RXR (NR concentration 90 nM, RXRa partner concentration 30 nM)
Method in brief: as §1

[11] = tested on: PPARg:RXRa DBDmut IVT, anti-RXR (DBD mutation: RXRa K156A/R161A, NR concentration 270 nM, RXRa partner concentration 90 nM)
Method in brief: as §1

[12] = tested on: PPARg:RXRa IVT, anti-PPARg (NR concentration 270 nM, RXRa partner concentration 90 nM)
Method in brief: as §1

[13] = tested on: PPARg DBDmut:RXRa IVT, anti-PPARg (DBD mutation: PPARg1 K132A/R137A, NR concentration 270 nM, RXRa partner concentration 90 nM)
Method in brief: as §1

[14] = tested on: PPARg DBDmut IVT, anti-PPARg (DBD mutation: PPARg1 K132A/R137A, NR concentration 270 nM)
Method in brief: as §1

[15] = tested on: PPARg homodimer (NR concentration 180 nM)
Method in brief: as §1

[16] = tested on: PXR:RXRa (NR concentration 270 nM, RXRa partner concentration 90 nM)
Method in brief: as §1

[17] = tested on: PXR homodimer (NR concentration 270 nM)
Method in brief: as §1

[18] = tested on: RARa:RXR (NR concentration 270 nM, RXRa partner concentration 90 nM)
Method in brief: as §1

[19] = tested on: RARa homodimer (NR concentration 270 nM)
Method in brief: as §1

[20] = tested on: RARb:RXRa (NR concentration 270 nM, RXRa partner concentration 90 nM)
Method in brief: as §1

Sequence	PBM binding z-score [1]	PBM binding z-score [2]	PBM binding z-score [3]	PBM binding z-score [4]	PBM binding z-score [5]	PBM binding z-score [6]	PBM binding z-score [7]	PBM binding z-score [8]	PBM binding z-score [9]	PBM binding z-score [10]	PBM binding z-score [11]	PBM binding z-score [12]	PBM binding z-score [13]	PBM binding z-score [14]	PBM binding z-score [15]	PBM binding z-score [16]	PBM binding z-score [17]	PBM binding z-score [18]	PBM binding z-score [19]	PBM binding z-score [20]
CAAACTAGGTCGAGAGGTCAAAGTCCGCTTCCCG	5.34	5.53	4.87	4.61	1.17	5.6	6.98	6.37	4.44	6.54	5.89	6.2	0.871	-0.159	2.68	5.25	1.9	5.44	1.21	4.24
TCGAGTAGGTTATTCGGGGCATTCAGCCAACATA	1.16	1.05	0.0577	1.51	-0.7	1.69	0.35	1.19	1.13	1.07	3.04	2.49	-0.276	-0.446	-0.00227	0.948	0.669	0.746	-0.612	0.781
CCTACTGGGCCAAGGTGATTGATCAGTCAAAGCA	-0.711	-0.732	-0.784	-0.722	-1.14	0.274	1.29	2.08	0.0836	1.45	3.98	3.6	-0.461	-1.01	-0.0957	-0.771	-0.714	-0.606	-1.01	0.182
TCTAGTTGGTCACGGCGGTCACACACGACGGGTA	0.993	1.08	0.832	0.799	0.516	1.39	1.12	1.99	3.11	2.43	2.36	3.13	1.09	1.25	1.16	0.555	0.174	0.871	0.669	2.52
CCGACTGGGGCAAGGTTACGATAACGCACAGCCA	0.216	0.654	-0.354	0.677	-1.27	2.06	2.79	3.25	0.969	2.5	3.36	3.57	-0.0114	-0.572	0.143	0.367	-0.626	0.767	-0.286	1.66
TCTATGAGTTGAAGGGCAACCGACGAGTCCGTTT	0.419	0.7	-0.373	0.405	-0.437	1.2	0.607	1.51	2.54	2.22	1.46	0.477	-0.166	0.0578	-0.142	0.853	0.0161	0.674	-0.22	1.37
TGAATGAGCTTAAAGATCAGGGAACGTGGCGTCG	-0.0785	-0.405	-0.642	-0.65	-0.626	-0.428	0.39	0.417	-0.0177	0.152	-0.909	-0.722	-0.0715	-0.43	-0.49	-0.508	-0.697	-0.284	-0.372	-0.351
ATCACTAGGTAACAAGTTCAGTGAAAGAGAGGAC	0.674	0.942	0.705	0.664	0.576	1.94	3.04	3.04	1.14	2.5	5	4.3	1.27	0.914	1.31	1.95	2.35	0.935	1.41	1.8
CCTACTGGGCCAACGGTCATTGATTCCAATGCTC	0.0438	-0.079	0.674	-0.198	-0.607	2.53	5.23	6.24	4.4	5.61	3.68	4.73	-0.311	-0.326	0.249	-0.304	0.00743	-0.143	-0.558	1.37
TCTTCTAGATCAAAGGTTAAGAAAGCCGAAGCCT	1.43	1.87	-0.049	2.13	0.536	4.9	7.46	8.19	8.13	8.51	2.42	3.52	0.463	0.915	1.09	1.63	-0.258	2.74	0.0747	1.98
ATATGTAAGTTAAGGGTCATTCAGGTTGGTTCGC	4.42	4.64	3.27	4.11	1.56	5.03	6.82	7.16	6.71	7.81	1.13	3.7	1.79	1.39	4.41	5.17	2.93	4.86	1.97	3.42
GATACAGGTTCAGCTAGAGGCCAGAGTATGGAAA	0.427	0.656	-0.157	0.305	-0.537	1.29	0.495	0.117	-0.177	-0.176	-0.632	-0.397	-0.984	-1	0.61	1.19	-0.0373	1.64	0.321	1.35
CCGCCTGGGGCATAAGGTTACCATAAGCCAGCCC	0.396	2.13	-0.0987	0.843	-1.3	1.3	0.507	0.996	-0.661	0.461	-0.446	-0.147	-2.09	-2.48	0.35	0.37	-0.511	1.52	-0.89	1.68
ACTGACGGGTCAACGAGGTTATAGCACGCGTATA	5.56	4.16	0.67	3.43	0.166	5.03	3.34	3.77	0.997	2.17	0.94	2.54	0.338	0.241	1.88	4.39	2.3	4.36	0.626	3.87
TCTCTTAGTTGAAGGGCAACCGACGAGTCCGTTT	0.776	1.01	0.193	0.945	0.697	1.06	-0.252	2.02	3.7	3.13	2.62	0.645	0.259	0.537	0.739	0.86	0.261	0.472	0.622	1.63
CCTGCTAGCTCAATGGTCAGCTAAAGCAGCTCGC	-0.674	-0.624	-0.571	-0.457	-0.691	-0.408	-0.805	-0.234	-0.854	-0.539	-0.172	-0.705	-1.42	-1.42	-0.534	-0.568	-0.761	-0.44	-0.89	0.0479
TAGCCTAGGTCATTGGGCCAGTAAAGTACGCATC	4.37	3.38	0.448	2.29	0.0341	4	3.28	3.76	1.14	2.4	2.98	3.93	-0.798	-0.582	0.663	1.55	-0.454	2.08	0.18	3.63
TCAGACGGGTGAAGGTAACTCAGGTACGCAGTCG	0.211	1.12	-0.137	0.138	-0.885	1.02	0.625	1.66	2.83	2.17	1.98	0.818	-0.457	-0.479	0.581	0.181	-0.137	0.411	-0.487	0.641
ATATGTAGGGTAAGGGTCATTCAGGTTGGTTCGC	4.75	4.47	2.94	4.47	3.06	6.52	11.9	10.3	11.2	12	6.71	7.53	5.99	4.1	6.25	5.47	4.86	5.19	3.71	3.53
CGTCCAAGGTCAATGCTAGGTCAGCGAAAGCATT	6.63	5.79	2.77	4.08	1.43	5.16	4.44	4.73	1.24	3.25	3.48	4.11	0.86	0.428	7.14	4.98	1.31	6.26	1.36	5.17
TCATATAGGTAAATGCTAGGTGCAAGTCCGATCT	0.626	0.526	0.11	0.195	0.0143	1.05	0.562	2.08	3.84	2.96	3.77	1.96	1.24	0.918	0.912	0.511	0.449	0.897	0.586	0.263
TCTATTAGTTGAAGGGTAACCGACGAGTCCGTTT	1.06	1.12	0.425	1.17	0.781	1.35	0.607	2.8	4.16	3.37	2.52	0.636	0.556	0.761	1.56	1.03	0.714	1.09	1.6	0.96
ATCTCTAGGGAACAAGTTCAGTGAAAGAGAGGAC	0.199	0.374	0.318	0.32	0.577	0.667	0.723	1.08	0.126	0.728	0.484	0.703	0.478	0.258	0.773	1.36	1.25	0.667	0.314	1.3
TGAATGAGGTTATCAGATCAGGGAACGTTGCAAA	1.75	1.5	-0.39	1.18	-0.266	3.2	1.74	2.18	0.777	1.28	1.59	2.2	0.55	-0.0543	1.69	0.942	-0.255	1.45	-0.892	1.44
ATCTCTAGGTAAGACACAGTTCAGTGAAGAACGC	0.376	1.1	1.08	0.767	1.15	0.964	1.03	1.98	0.784	1.72	2.01	1.34	1.21	1.33	1.82	1.31	1.06	0.786	1.69	0.924
CCTACTGAGCCAAAGGTCATTGATTCCAATGCTC	5.45	5.55	4.66	5.13	2.18	5.53	8.72	8.74	7.32	9.2	1.79	3.91	0.27	0.224	5.35	5.49	2.67	5.91	2.36	4.57
CCGAGTAGGTTATGGGGCATTCACGCAACGGTGA	0.165	0.583	-0.0835	0.908	0.284	2.27	3.48	4.67	2.32	4.69	3.46	3.48	0.0074	-0.799	1.81	-0.0726	-0.244	0.125	0.665	1.06
GCGACTCGGGCAAAGCAGGTTACCATAAGGTTGG	-0.00273	-0.166	-0.636	-0.448	-1.41	0.221	0.413	-0.165	-0.926	-0.846	0.437	0.613	-1.22	-1.92	-0.783	-0.339	-0.681	0.418	-0.821	0.403
ACTAGCAGGCCACGGGTCACTCAAGATTAGTCCG	0.933	1.15	-0.0855	1.3	-0.734	2.7	3.18	3.72	1.75	3.53	1.77	3.02	0.251	-0.351	0.555	1.52	-0.598	2.05	-0.386	2.17
